According to PubChem BioAssay (NCATS):
Records with an inconclusive call do not appear. Calls of active or inactive are those of the source. The call rests on the fitted dose curve; in most records, active means well fitted cell-killing curve with a large enough effect; inconclusive means small, poorly fitted or top-dose-only effect; inactive means flat fitted curve, though single readings scatter.

Assay: Quantitative highthroughput screen to assess conditional lethalithy of P12 Ichikawa cells grown in RPMI1640 with untreated serum (RPMI+s) (AID 1963881); further: nearly all actives have a fitted effect of over 35% in size;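 on viability: 100% = DMSO wells and 0% = empty wells without cells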
Conditions: ATP luminescence, 48 h; Potency: viability; series mostly up to 45.8 µM; viability: at the top concentration
Summary of the method: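 Each medium arm—HPLM with 10% dialyzed FBS, or RPMI1640 with 5 mM glucose and 10% untreated or dialyzed FBS—was screened against an 11-point, 3-fold compound titration for 48 h at 37 °C, with CellTiter-Glo luminescence as endpoint.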
Potency means the concentration at half of the fitted maximal effect.

SMILES | Potency | viability
CCN1CCC(n2cc(CNc3cc(Cl)c4ncc(C#N)c(Nc5ccc(F)c(Cl)c5)c4c3)nn2)CC1 | 18700 nM (active) | –
Cc1nc2c(-c3cnc(N)nc3)nc(N3CCOCC3)nc2n1C(C)C | 18.6 nM (active) | –
O=C(Nc1ncc(-c2cc(C(F)F)nn2-c2c(Cl)cccc2Cl)s1)C1CC1 | 935 nM (active) | –
CC(C)C(=O)Nc1ccc([N+](=O)[O-])c(C(F)(F)F)c1 | 2090 nM (active) | –
O=C(Nc1ccc([N+](=O)[O-])cc1Cl)c1cc(Cl)ccc1O | 2350 nM (active) | –
Cc1cc(-c2ccc(CC(=O)Nc3ccc(-c4cccnc4)cc3)cc2)ccn1 | 16600 nM (active) | –
CCCCCCCCCCCC(CC1OC(=O)C1CCCCCC)OC(=O)C(CC(C)C)NC=O (stereo not given) | 20900 nM (active) | –
COc1cc(OC)c(NC(=O)Nc2cc(C)on2)cc1Cl | – | 100% (inactive)
Cc1cc(Nc2cc(N3CCN(C)CC3)nc(Sc3ccc(NC(=O)C4CC4)cc3)n2)n[nH]1 | 296 nM (active) | –
CCC[C@H](Nc1nc(-c2ccc(NC(=O)NCC)c(OC)c2)ncc1C)c1cccnc1 | 41.8 nM (active) | –
COc1cc2ncnc(-n3nc(-c4ccccn4)nc3N)c2cc1OC | 26400 nM (active) | –
CN(C)c1nc(Cc2ccc(NC(=O)c3ccc4ccccc4c3)cc2)nc(Cl)c1CC(=O)O | 2960 nM (active) | –
CCCCC(C)(C)[C@H](O)C=C[C@H]1[C@H](O)CC(=O)[C@H]1CC=CCCCC(=O)O | 26400 nM (active) | –
CCc1c2c(nc3ccc(O)cc13)-c1cc3c(c(=O)n1C2)COC(=O)[C@]3(O)CC | 5.3 nM (active) | –
OC[C@H]1OC(O)C[C@@H](O)[C@H]1O (stereo not given in full) | – | 89.1% (inactive)
O=C(Nc1cccc2c(=O)cc(-c3nn[nH]n3)oc12)c1ccc(OCCCCc2ccccc2)cc1 | 18700 nM (active) | –
Nc1nc(NCCNc2ncc(-n3ccnc3)c(-c3ccc(Cl)cc3Cl)n2)ccc1[N+](=O)[O-] | – | 102% (inactive)
Nc1nc2c(c(=O)[nH]1)N(C=O)[C@H](CNc1ccc(C(=O)N[C@@H](CCC(=O)O)C(=O)O)cc1)CN2 | 2640 nM (active) | –
Nc1nc(Cl)nc2c1ncn2[C@@H]1O[C@H](CO)[C@@H](O)[C@H]1F | – | 4.28% (inactive)
C[N+](C)([O-])CCNc1ccc(NCC[N+](C)(C)[O-])c2c1C(=O)c1c(O)ccc(O)c1C2=O | 743 nM (active) | –
